Measured values as given in the supplement of paper PMC11624193, “Coupling cellular drug-target engagement to downstream pharmacology with CeTEAM” (Nature Communications, 2024).
Structures can show the parent of a compound that is named as a salt. Unmarked numbers belong to inactive results.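 How the source made its calls: active = log2 fold change beyond 2 SD from the library mean after excluding viability outliers; inactive = within 2 SD.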

Each molecule was assayed against PARP1 L713F-nLuc biosensor (HCT116) (UniProt P09874) (assay: PARP1 L713F-nLuc/akaLuc ratio relative to DMSO control (biosensor stabilization) (fold change); higher = more PARP1 biosensor stabilization (target engagement / stabilizer), active = hit call of the paper). Settings: stock concentration (mM; final µM = stock mM x 1): 10; 24 h.
PARP1 L713F-nLuc biosensor (HCT116), sequence (P09874 whole entry L713F, looked up): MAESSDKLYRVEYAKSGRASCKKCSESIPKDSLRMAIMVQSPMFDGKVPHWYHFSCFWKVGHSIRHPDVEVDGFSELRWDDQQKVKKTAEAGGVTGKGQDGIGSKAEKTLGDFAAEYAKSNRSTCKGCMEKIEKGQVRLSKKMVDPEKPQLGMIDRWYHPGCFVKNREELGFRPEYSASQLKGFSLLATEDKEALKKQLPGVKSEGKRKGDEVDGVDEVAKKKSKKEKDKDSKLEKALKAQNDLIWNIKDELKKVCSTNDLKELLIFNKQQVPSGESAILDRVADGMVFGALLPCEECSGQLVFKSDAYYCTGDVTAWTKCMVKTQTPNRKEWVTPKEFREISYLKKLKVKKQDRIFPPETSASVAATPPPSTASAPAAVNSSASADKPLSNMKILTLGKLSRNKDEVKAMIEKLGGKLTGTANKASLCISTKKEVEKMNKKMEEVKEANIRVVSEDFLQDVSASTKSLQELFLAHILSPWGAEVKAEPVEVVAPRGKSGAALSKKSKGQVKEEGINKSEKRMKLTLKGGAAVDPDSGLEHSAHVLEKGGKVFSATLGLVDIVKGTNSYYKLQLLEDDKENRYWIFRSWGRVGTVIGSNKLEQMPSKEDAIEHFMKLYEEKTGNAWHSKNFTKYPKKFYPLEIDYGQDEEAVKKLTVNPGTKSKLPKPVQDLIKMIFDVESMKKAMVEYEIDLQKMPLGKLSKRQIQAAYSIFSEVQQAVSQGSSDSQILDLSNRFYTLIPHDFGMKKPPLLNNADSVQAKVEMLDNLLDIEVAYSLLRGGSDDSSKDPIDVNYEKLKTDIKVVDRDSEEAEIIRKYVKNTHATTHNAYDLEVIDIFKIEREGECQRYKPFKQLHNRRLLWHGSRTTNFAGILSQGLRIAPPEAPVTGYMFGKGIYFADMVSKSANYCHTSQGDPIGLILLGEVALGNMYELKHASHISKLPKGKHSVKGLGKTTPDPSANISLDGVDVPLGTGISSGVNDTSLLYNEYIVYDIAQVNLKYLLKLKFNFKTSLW

Compound	PARP1 L713F-nLuc/akaLuc ratio
COc1cc2ncnc(Oc3cccc(NC(=O)Nc4cc(C(C)(C)C(F)(F)F)on4)c3)c2cc1OC	1.02
CCn1c(C(=O)N(C2CC2)C2CC2)cc2c3c(ncn3C)c(Nc3cc(C)n(C)n3)nc21	1.01
CN(c1ccccc1)c1ccc2c(c1)CCC[C@H]2CNc1cnccc1C(=O)O	0.387
N[C@H]1C(O)O[C@H](CO)[C@@H](O)[C@@H]1O (stereo partly specified) [Glucosamine (hydrochloride)]	1.15
C=CC(=O)Nc1cccc(Nc2nc(Nc3ccc(OCCOC)cc3)ncc2F)c1 [Spebrutinib (CC-292, AVL-292)]	0.464
CC(C)[C@@](C)(O)[C@@H]1CN(c2nc(-c3[nH]nc4ncccc34)c(F)cc2Cl)CCN1	0.823
O=C(NCC1(c2nc(-c3ccccc3)cs2)CCOCC1)c1cccc(-c2noc(C(F)(F)F)n2)c1	0.465
COc1cc(/C=C/C(=O)O[C@H]2CC[C@]34C[C@]35CC[C@]3(C)[C@@H]([C@H](C)CCC=C(C)C)CC[C@@]3(C)[C@@H]5CC[C@H]4C2(C)C)ccc1O [γ-Oryzanol]	1.11
O=C(NC[C@H](O)CN1CCc2ccccc2C1)c1ccnc(NC2CCC2)c1	0.738
Cc1nc(Nc2n[nH]c3c2CN(C(=O)N[C@H](CN(C)C)c2ccccc2)C3(C)C)c2sccc2n1	5.51 (active)
COc1c(O)cc2oc(-c3ccc(O)cc3)cc(=O)c2c1O [Hispidulin]	0.723
CS(=O)(=O)c1ccc(-c2cnc(N)c(C(=O)Nc3ccccc3)n2)cc1	1.46
CN[C@@H](C)C(=O)N[C@H]1CN(C(=O)CC(C)C)CC[C@H]2CC[C@@H](C(=O)NC(c3ccccc3)c3ccccc3)N2C1=O	0.738
CCN(c1cc(-c2ccc(CN3CCOCC3)cc2)cc(C(=O)NCc2c(C)cc(C)[nH]c2=O)c1C)C1CCOCC1 [Tazemetostat]	0.962
CC(C)(C)c1nc2c3cc[nH]c(=O)c3c3cc(F)ccc3c2[nH]1 [Pyridone 6]	0.692
CC[C@H](C)C(=O)O[C@H]1C[C@H](O)C=C2C=C[C@H](C)[C@H](CC[C@@H](O)C[C@@H](O)CC(=O)O)[C@H]21 [Pravastatin sodium]	0.829

Compound	PARP1 L713F-nLuc/akaLuc ratio
Cc1ccc(NC(=O)c2ccc(CN3CCN(C)CC3)cc2)cc1Nc1nc(-c2cccnc2)cs1 [Masitinib (AB1010)]	0.851
CC1(C)CNc2cc(NC(=O)c3cccnc3NCc3ccncc3)ccc21 [Motesanib Diphosphate (AMG-706)]	1.5
CN1CCN(c2ccc(-c3cccc(CN4CCOCC4)c3)cc2NC(=O)c2c[nH]c(=O)cc2C(F)(F)F)CC1	0.636
O=C(O)CNC(=O)c1c(O)c2ccccc2n(OCC2CC2)c1=O [Desidustat]	0.943
CCCS(=O)(=O)Nc1ccc(F)c(C(=O)c2c[nH]c3ncc(-c4ccc(Cl)cc4)cc23)c1F [Vemurafenib (PLX4032, RG7204)]	0.608
FC(F)c1nc2ccccc2n1-c1nc(N2CCOCC2)nc(N2CCOCC2)n1	0.962
CS(=O)(=O)NCCC1CCN(c2ncnc3cc(C(N)=O)sc23)CC1	0.762
Oc1cc(O)c2c(c1)OC1(c3ccc(O)c(O)c3)Oc3cc(O)c4c(c3C2C1O)OC(c1ccc(O)c(O)c1)C(O)C4 (stereo unspecified) [Procyanidin A1]	1.43
COc1cc2nc(N3CCCN(C)CC3)nc(NC3CCN(Cc4ccccc4)CC3)c2cc1OC	0.488
C=CC(=O)N1C[C@H](Nc2ncnc3[nH]ccc23)CC[C@@H]1C [Ritlecitinib]	1.01
O=c1ccc2ccc(O)c(O)c2o1 [Daphnetin]	1.38
Cc1ccc(Oc2nc3cc(-c4ccc5c(ccn5C)c4)c(Cl)cc3[nH]2)cc1C(=O)O	0.541
NC1(c2ccc(-c3nc4ccn5c(=O)[nH]nc5c4cc3-c3ccccc3)cc2)CCC1	0.79
CCN(C(=O)c1cc(F)ccc1Oc1cncnc1N1CC2(CCN(C[C@H]3CC[C@H](NS(=O)(=O)CC)CC3)CC2)C1)C(C)C	0.797
CC[C@H](C)C(=O)O[C@H]1C[C@@H](C)C=C2C=C[C@H](C)[C@H](CC[C@@H]3C[C@@H](O)CC(=O)O3)[C@H]21 [Lovastatin]	0.643
